Laboratory results: PubChem BioAssay AID906 (National Center for Advancing Translational Sciences (NCATS), 2007)
This is one part of the list. Inconclusive results are not listed. A number with no mark means an inactive call. The source made the active and inactive calls. Calls follow the shape of the dose curve; as a rule, active = well fitted inhibition curve with a large enough effect; inconclusive = small, poorly fitted or top-dose-only effect, or another doubt; inactive = no such curve, though single readings can be large or run the other way.

Experiment: Cell Viability - CRE-beta lactamase CHO cell - 40 hr assay
Settings: CRE-bla CHO viability, ATP luminescence; max response: active compounds read low
Text: NIH Chemical Genomics Center [NCGC] NIH Molecular Libraries Screening Centers Network [MLSCN] National Institutes of Environmental Health Sciences [NIEHS] National Toxicology Program [NTP] MLSCN Grant: 1X01MH079867-01 Assay Provider: Marshall W. Nirenberg, U.S. National Heart, Lung and Blood Institute NCGC Assay Overview: We have developed a 1536-well cell-based assay for quantitative high throughput screening (qHTS) against a number of cell lines to determine in vitro cytotoxicity of small molecules. This particular assay uses CRE-bla CHO cell line from Invitrogen.
NCGC Assay Protocol Summary: The CellTiter-Glo luminescent cell viability assay (Promega) is a homogeneous method to measure the number of viable cells in culture. The end point readout of this assay is based on quantitation of intracellular ATP, an indicator of metabolic activity, using the luciferase reaction. Luciferase catalyzes the oxidation of beetle Luciferin to oxyluciferin and light in the presence of ATP. The luminescent signal is proportional to amount of ATP present. Using the CellTiter-Glo luminescent cell viability assay, the amount of cellular ATP was measured in the CRE-bla CHO cell line with complete culture medium following compound treatment for 40 hours. The assay was performed in opaque white Kalypsys 1536-well plates. In the screen, tamoxifen was used as positive control. The selected compounds were measured for their ability to cause acute toxicity in the cell line, as reflected by a decrease in intracellular ATP levels, in a concentration-dependent manner. Data were normalized to the controls for basal activity (DMSO only) and 100% inhibition (100 uM tamoxifen). AC50 values were determined from concentration-response data modeled with the standard Hill equation. NCGC Assay Protocol Summary 1. Reagent; 5 uL; 2000 CHO cells/well 2. Time; overnight; 37 °C incubation 3. Compounds; 23 nL; 5.9 nM to 46 uM 4. Controls; 23 nL; Tamoxifen 4.5 nM to 92 uM 5. Time; 40 hr; 37 °C incubation 6. Reagent; 5 uL; CellTiter Glo reagent 7. Time; 20 min; Room Temperature 8. Detection; Luminescence; Viewlux plate reader Keywords: cell viability, cytotoxicity, CHO cell line, luminescence, MLSMR, MLSCN, NIH Roadmap, qHTS, NCGC

Compound | max response [%] | Potency
Cc1nc(SCC(=O)Nc2cc(C)on2)c2c3c(sc2n1)CCCC3 | -15.8 | –
CC1CCc2sc3nc(N4CCN(CCO)CC4)n4ncnc4c3c2C1 (stereo not given) | -25.1 | –
CCc1nc(Nc2ccc3nccnc3c2)c2oc3ccccc3c2n1 | -16.6 | –
Cc1nn(-c2ccccc2)c2sc(C(=O)N(Cc3ccco3)C(C)C(=O)NC(C)(C)C)cc12 (stereo not given) | – | 12.6 µM (active)
COc1ccc(CCNC(=O)CSc2nc(C)nc3c2oc2ccccc23)cc1OC | -16.6 | –
